Test results: ChEMBL document CHEMBL4513216, “Probing the Open Global Health Chemical Diversity Library for Multistage-Active Starting Points for Next-Generation Antimalarials” (ACS Infect Dis, 2020)
In all, about 69,000 compounds went through this assay and about 8,600 (12%) showed an effect of 50% or more. The entries come from a sample that favours strong results as a whole.

System: Plasmodium berghei
Test: Screen against P. berghei liver stage (PbLuc), transformed with Luciferase, at 10uM
Format: functional, HepG2
Conditions: tested at 10 uM

In order of falling INHIBITION:
1. CN(C)C[C@]12COC[C@H]1CN(Cc1ccccn1)C2  87.7%
2. O=C1CC2(CCN(CCCF)CC2)CN1Cc1cc(F)cc(F)c1  75.7%
3. O=C1CC2(CCN(Cc3ccoc3)CC2)CN1Cc1cc(F)cc(F)c1  73.4%
4. O=C1CC2(CCN(CC3CC3)CC2)CN1Cc1cc(F)cc(F)c1  69.3%
5. O=C1CC(c2ccccc2F)c2c(n(C3CCCC3)[nH]c2=O)N1 (stereo not given)  68.5%
6. Cc1ccc(CN2Cc3ccccc3OC3(CCC(CO)CC3)C2)s1 (stereo not given)  67.9%
7. O=C1CSC(c2ccsc2)c2c(n(C3CCOCC3)[nH]c2=O)N1 (stereo not given)  67.1%
8. CCCOCCN1CCC2(CC1)CC(=O)N(Cc1cc(F)cc(F)c1)C2  64.1%
9. O=C1CSC(c2ccsc2)c2c(n(C3CCCC3)[nH]c2=O)N1 (stereo not given)  63.3%
10. COCc1cc(O)nc(C2CCCN(Cc3ccc(OC)cc3)C2)n1 (stereo not given)  61.9%
11. O=C1CC2(CCN(CCO)CC2)CN1Cc1cc(F)cc(F)c1  60.1%
12. O=C1CSC(c2ccc(O)cc2)c2c(n(C3CCOCC3)[nH]c2=O)N1 (stereo not given)  60.1%
13. COCc1cc(O)nc(C2CCCN(Cc3cccc(OC)c3)C2)n1 (stereo not given)  57.5%
14. CCNC(=O)CCc1c(C)nc2cc(O)nn2c1C  55.9%
15. OCC1CCC2(CC1)CN(Cc1ccccc1F)Cc1ccccc1O2 (stereo not given)  53.5%
16. COC(=O)CCc1c(C)nc2cc(O)nn2c1C  53.5%
17. COCc1cc(O)nc(C2CCCN(Cc3cc(OC)ccc3F)C2)n1 (stereo not given)  52.3%
18. CSc1ccc(C2SCC(=O)Nc3c2c(=O)[nH]n3C2CCOCC2)cc1 (stereo not given)  52.1%
19. O=C1CSC(c2ccncc2)c2c(n(C3CCOCC3)[nH]c2=O)N1 (stereo not given)  52.1%
20. OCC1CCC2(CC1)CN(Cc1ccsc1)Cc1ccccc1O2 (stereo not given)  51.5%
21. COc1cccc(CC(=O)N2CCCC2c2nc(C)c(C)c(O)n2)c1 (stereo not given)  50.8%
22. COc1ccc(F)c(CN2CCC(c3cc(O)nc(C)n3)C2)c1 (stereo not given)  50.6%
23. O=C1CSC(c2cccnc2)c2c(n(C3CCOCC3)[nH]c2=O)N1 (stereo not given)  48.1%
24. COc1cccc(CN2CCC(c3cc(O)nc(C)n3)C2)c1 (stereo not given)  47.8%
25. CN1CC(=O)N(C2CCNCC2)Cc2c(NCC(C)(C)C)ncnc21  47.4%
26. Cc1ncc(CN2Cc3ccccc3OC3(CCC(CO)CC3)C2)cn1 (stereo not given)  47.2%
27. CCc1cc(O)nc(C2CCCN(Cc3ccncc3)C2)n1 (stereo not given)  47.1%
28. O=C1CC2(CCN(CC3CCOC3)CC2)CN1Cc1cc(F)cc(F)c1 (stereo not given)  46.8%
29. COc1ccc(CC(=O)N2CCCC2c2nc(C)c(C)c(O)n2)cc1 (stereo not given)  46%
30. Cc1ccc(CN2CC(C(=O)Nc3ccccc3)C3(CCOCC3)C2)s1 (stereo not given)  45.8%
31. CC(=O)N1CCO[C@@H]2CN(S(=O)(=O)c3ccc(F)cc3)CC[C@@H]2C1  45.4%
32. Cc1ccc(CN2Cc3ccccc3OC3(CCC(CO)CC3)C2)o1 (stereo not given)  44.1%
33. O=C1CC2(CCN(Cc3ccoc3)C2)CN1c1cncnc1 (stereo not given)  43.9%
34. O=C1CC(C2CCCCC2)c2c(n(C3CCCC3)[nH]c2=O)N1 (stereo not given)  43.4%
35. CC(=O)NCC(=O)NCC1(O)CCN(c2cnccn2)C1 (stereo not given)  42.25%
36. COc1ccc(OC)c(CN2CCC(c3cc(O)nc(C)n3)C2)c1 (stereo not given)  41.2%
37. CSCC(=O)N1CCCC(CO)(CC2CC2)C1 (stereo not given)  41.2%
38. Cc1cnccc1CN1Cc2ccccc2OC2(CCC(CO)CC2)C1 (stereo not given)  41.2%
39. COCCNC(=O)C1(Cc2ccccc2-c2ccncc2)CCOCC1  40%
40. COCc1cc(O)nc(C2CCCN(Cc3ccc(F)cc3)C2)n1 (stereo not given)  39.7%
41. CC(C)=CCN1CCC2(CC1)CC(=O)N(Cc1cc(F)cc(F)c1)C2  38.6%
42. CC(C(=O)N1CCCCCC1)N1CCN(Cc2nccn2C)CC1 (stereo not given)  37.4%
43. O=C1CC2(CCN(CCCO)CC2)CN1Cc1ccc(F)c(F)c1  36.8%
44. Cc1cc(C(=O)NCc2ccnc(N3CCN(C)CC3)c2)sc1C  36.45%
45. CC(C)N1CCC2(CC1)CC(=O)N(Cc1cc(F)cc(F)c1)C2  35.1%
46. CCN(CC)C(=O)CCc1c(C)nc2cc(O)nn2c1C  34.7%
47. O=C(c1cccn1Cc1cccs1)N1CCN2CCCCC2C1 (stereo not given)  33.3%
48. CC(C)(C)CCN1CCC(c2nnc(Cn3cccn3)n2C2CC2)CC1  32.2%
49. O=C1CSC(c2ccccc2)c2c(n(C3CCOCC3)[nH]c2=O)N1 (stereo not given)  32.2%
50. CCCn1nc(C)c(C(=O)N(C)[C@@H]2CC[C@@H](N3CCCC3)[C@@H]2O)c1C  32%
51. CCc1n[nH]c(C2CN(C(=O)c3ccnc(C4CC4)n3)CCO2)n1 (stereo not given)  31.3%
52. O=C1CN(C(=O)CN(CC2CCC2)CC(F)(F)F)CCN1  31%
53. CNC(=O)CCNC(=O)CCc1c(C)nc2cc(O)nn2c1C  29.2%
54. Cc1ccc(C(O)CN(C)Cc2cnn(C)c2)cc1C (stereo not given)  28.7%
55. Cc1cc(O)nc(C2CCCN(Cc3ccncc3)C2)n1 (stereo not given)  27.3%
56. CCc1ccc(CN2C[C@H](OCC(=O)N(C)C)[C@H]3COC[C@H]32)o1  26.5%
57. COc1ccc(F)c(CN2CCCC(c3cc(O)nc(C)n3)C2)c1 (stereo not given)  25.8%
58. COCCN1CCO[C@@H]2CN(Cc3ccc(C)s3)C[C@@H]2C1  24.6%
59. Cc1n[nH]c2c1C(c1ccncc1)SCC(=O)N2 (stereo not given)  23.5%
60. Cc1nn(C)c(N(C)C)c1CNC(C)COc1ccccc1F (stereo not given)  23.4%
61. Cc1nc2cc(O)nn2c(C)c1CCC(=O)NCCc1ccccc1  22.3%
62. Cc1cc(C)cc(N2CCN(C(=O)CCN3C[C@H]4CC[C@@H]3C4)CC2=O)c1  22.1%
63. COc1ccc(CN2CCC(c3cc(O)nc(C)n3)C2)c(F)c1 (stereo not given)  21.9%
64. CC(C)C(=O)N1CCCC1C(=O)Nc1ccc(F)c(F)c1 (stereo not given)  21.7%
65. COc1ccc(CC(=O)Nc2ccc3ncn(C(C)C)c(=O)c3c2)cc1  21.2%
66. OCC1CCC2(CC1)CN(Cc1ccccn1)Cc1ccccc1O2 (stereo not given)  21%
67. CCC1(CO)CCCN(C(=O)c2cc(COc3cccc(F)c3)[nH]n2)C1 (stereo not given)  20.9%
68. Cc1n[nH]c2c1C(c1ccsc1)SCC(=O)N2 (stereo not given)  19.7%
69. O=C1CC(c2ccsc2)c2c(n(C3CCOCC3)[nH]c2=O)N1 (stereo not given)  19%
70. Cc1cc(CN2C[C@@H]3COC[C@]3(CN(C)C)C2)no1  18.8%
71. COCc1cc(O)nc(C2CCCN(Cc3cccc(Cl)c3Cl)C2)n1 (stereo not given)  17.4%
72. NC(=O)C1CCN(C(=O)CCSCc2ccccc2)CC1  17.2875%
73. CCCS(=O)(=O)N1CCC2(CC1)CC(=O)N(Cc1cc(F)cc(F)c1)C2  17.1%
74. O=C(Nc1nc[nH]n1)c1cc(-c2ccc(F)cc2)n[nH]1  16%
75. CCOC(C)c1nccn1CC(=O)Nc1cc(C)on1 (stereo not given)  15.4%
76. CC(C)c1ncncc1C(=O)N1CCCN(Cc2ccccc2)CC1  14.1%
77. Cn1ccc(C(=O)NC2CCC23CCN(C(=O)c2ccncc2)CC3)c1 (stereo not given)  13.5%
78. COc1ccccc1C1CC(=O)Nc2c1c(=O)[nH]n2C1CCCC1 (stereo not given)  11.7%
79. Cc1nc([C@@H]2C[C@@H]3CCN(C(=O)Cc4cccs4)C[C@H]3O2)no1  11.6%
80. O=C(CO)N1CCC2(CC1)CC(=O)N(Cc1cc(F)cc(F)c1)C2  8.99%
81. CN(C)C[C@]12COC[C@H]1CN(Cc1ccc3ccccc3n1)C2  4.02%
82. COc1cccc(CC(=O)N2CCCC2c2nc(C)c(F)c(O)n2)c1 (stereo not given)  3.91%
83. Cc1nn(C)cc1CC(C#N)C(=O)Nc1cccc(O)c1 (stereo not given)  3.58%
84. COc1c(C)cnc(CN2CCOC(Cn3cncn3)C2)c1C (stereo not given)  2.97%
85. O=C(C1CCC2(CCN(CC3CCOCC3)CC2)O1)N1CCCC1 (stereo not given)  1.34%
86. CNc1snc(C)c1C(=O)N1CCC(Nc2ccc(C)nn2)CC1  1.15%
87. CCN1CC2(CCN(CCOc3ccc(F)cc3)CC2)CC1=O  0.868%
88. CC1=Nc2c(c(=O)[nH]n2C2CCOCC2)C(c2cccc(O)c2)S1 (stereo not given)  0.29%
89. CC(O)CN1CCN(C(=O)c2cccn2Cc2ccccc2)CC1 (stereo not given)  -0.113%
90. CCN(CC1CCOC1)C(=O)Nc1ccc(OCC(F)(F)F)nc1 (stereo not given)  -1.885%
91. COc1ccccc1C1SCC(=O)Nc2c1c(=O)[nH]n2C1CCCCC1 (stereo not given)  -2.39%
92. O=C(Nc1ccccc1)C1CN(Cc2ccsc2)CC12CCOCC2 (stereo not given)  -3.12%
93. O=C1CCC(=O)N1CCn1nnc(-c2cccc(Cl)c2)n1  -5.57%
94. O=C1CC2(CCN(CC3CC3)C2)CN1c1cccc(F)c1 (stereo not given)  -6.02%
95. O=C1CC2(CCN(Cc3ncc[nH]3)CC2)CN1Cc1cc(F)cc(F)c1  -6.05%
96. CNc1nccc(C2CCCCN2Cc2cnn3cccnc23)n1 (stereo not given)  -7.66%
97. CCn1cnnc1C1CCN(C(=O)c2cc3c(s2)CCOC3)CC1  -9.37%
98. CC(C)(C)n1ncc2c1NC(=O)CSC2c1ccsc1 (stereo not given)  -14.7%
99. Cc1nc(NC(=O)CCc2c(C)nc3cc(O)nn3c2C)sc1C  -14.7%
100. Cc1ccccc1CNC(=O)N1C[C@@H]2C[C@H](C(=O)N3CCCC3)[C@H](C1)O2  -16.9%
101. CCSCCn1cc(-c2nccs2)nn1  -17.5%
102. CCOc1ccc(C2SCC(=O)Nc3c2c(=O)[nH]n3C(CC)CC)cc1 (stereo not given)  -19.7%
103. CCCc1noc(-c2cn(CC(=O)N(CC)CC)nn2)n1  -51.7%
104. Cn1cc(C2SCC(=O)Nc3c2c(=O)[nH]n3C2CCOCC2)cn1 (stereo not given)  -70.7%
105. Cc1ccsc1CNC(=O)NC(C)c1ccc2c(c1)CCC(=O)N2 (stereo not given)  -121%
